Reference: PubChem BioAssay AID720488 (Milwaukee Institute for Drug Discovery, 2013)
Values joined by “and” are separate entries in the source; they are usually repeats but may differ in a detail not shown here. Equal entries are not always repeated. Screen size: about 16,000 compounds; about 960 (6%) were called active. Shown is part of a subset that was picked to be rich in actives. Unmarked numbers belong to inactive results.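 Rule for the calls: active = compound fluorescence over control fluorescence at most 0.8, a quencher, or at least a set upper limit, an enhancer; inactive = ratio between 0.8 and the set upper limit.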

Experiment: Cy5 fluorescence quenchers or enhancers, artefact control for HCV NS3 helicase inhibitor project, biochemical, ChemBridge library, Cy5 readout (AID 720488)
Conditions: Cy5-dT15 DNA with NS3h, at 100 µM, actives lie on both sides, signal over control mean, under 1 quenches
Work on `CCOC(=O)NCc1ccc(N(C)C)cc1` yielded a fluorescence interference ratio of 0.963.
Compound `CC(C)(C)NC(=O)CN(c1cccc(C(F)(F)F)c1)S(C)(=O)=O` has a fluorescence interference ratio of 1.05.
With `CC1CCN(c2ccc([N+](=O)[O-])c(SCCO)c2)CC1` the fluorescence interference ratio was 0.613 (active).
`CCOC(=O)c1sc(NC(=O)c2ccc(OC)cc2)c(C(=O)OCC)c1C` showed a fluorescence interference ratio of 1.02.
Compound `COc1ccccc1/C=C1\SC(=S)N(CC(C)C)C1=O` has a fluorescence interference ratio of 0.946.
Work on `COc1ccc2[nH]cc(CCNC=O)c2c1` yielded a fluorescence interference ratio of 1.01.
Work on `Cc1ccc(N2C(=O)C3C4c5ccccc5C(C)(c5ccccc54)C3C2=O)cc1` (stereo not drawn) yielded a fluorescence interference ratio of 0.929.
For `CCn1c(-c2ccc(OC)cc2)n[nH]c1=S`, the fluorescence interference ratio was 1 and 1.01.
With `COc1ccc(NC(=O)C(=O)NCc2ccccn2)c(OC)c1` the fluorescence interference ratio was 1.03.
In the case of `CC(=O)c1ccc(NC(=O)c2c(Cl)cccc2Cl)cc1`, the fluorescence interference ratio is reported as 1.03.
With `O=C(Nc1ccc(Br)cc1)c1ccc(S(=O)(=O)N2CCCC2)cc1` the fluorescence interference ratio was 0.938.
Compound `Cc1ccc(C(=O)Nc2ccc(Cl)cn2)cc1[N+](=O)[O-]` has a fluorescence interference ratio of 1.02.
Compound `CCOc1cccc2c1NC(C)(C)c1sn(-c3ccccc3)c(=S)c1-2` has a fluorescence interference ratio of 0.947.
For `CCOC(=O)CSc1nnc(-c2cccc(Br)c2)o1`, the fluorescence interference ratio was 1.15.
For `O=C(Nc1c(F)cc(F)cc1Br)c1cc2n(n1)C(C(F)(F)F)CC(c1ccc(Cl)cc1)N2` (stereo not drawn), the fluorescence interference ratio was 1.04.
In the case of `CCc1ccccc1NC(=O)C(=O)NCc1ccco1`, the fluorescence interference ratio is reported as 1.09.
For `COc1cc(C(=O)N2CCC(Cc3ccccc3)CC2)c([N+](=O)[O-])cc1OC`, the fluorescence interference ratio was 0.65 (active).
In the case of `CC(=O)Nc1ccc(N2C(=O)C3C4CC(=O)C(c5ccccc54)C3C2=O)cc1` (stereo not drawn), the fluorescence interference ratio is reported as 0.654 (active).
In the case of `O=[N+]([O-])c1ccc(N2CCN(CCO)CC2)cc1NC(c1ccccc1)c1ccccc1`, the fluorescence interference ratio is reported as 0.793 (active).
`O=C(CN(c1ccc(Br)cc1)S(=O)(=O)c1ccccc1)NCC1CCCO1` (stereo not drawn) showed a fluorescence interference ratio of 1.03.
For `CCN(CC)c1ccc(/C=C2\C(=O)NC(=O)N(c3ccc(OC)cc3)C2=O)c(OC)c1`, the fluorescence interference ratio was 1.26 (active).
In the case of `CCN1C(=O)/C(=C\c2cn(Cc3ccc(F)cc3)c3ccccc23)SC1=S`, the fluorescence interference ratio is reported as 1.07.
`COc1ccc2oc(=O)c(C(=O)O)cc2c1` showed a fluorescence interference ratio of 1.08.
`O=C1NC(=O)C(=Cc2cc([N+](=O)[O-])cc(Br)c2O)C(=O)N1` gave a fluorescence interference ratio of 0.895.
`O=[N+]([O-])c1ccc(N2CCN(S(=O)(=O)c3ccccc3)CC2)cc1N1CCOCC1` showed a fluorescence interference ratio of 1.11.
With `O=C(CSc1ccc(Cl)cc1Cl)Nc1cccc([N+](=O)[O-])c1` the fluorescence interference ratio was 0.897.
Work on `C/C(=N/NS(=O)(=O)c1ccccc1)c1cccc(Br)c1` yielded a fluorescence interference ratio of 1.04.
Work on `COc1cc(/C=C2/SC(=S)N(c3c(C)n(C)n(-c4ccccc4)c3=O)C2=O)c([N+](=O)[O-])cc1OC` yielded a fluorescence interference ratio of 0.991.
`S=C(Nc1ccccc1)Nc1ccccc1NC(=S)Nc1ccccc1` showed a fluorescence interference ratio of 1.03.
With `COc1cc(C=C2C(=O)NC(=O)NC2=O)ccc1OCCOc1ccc([N+](=O)[O-])cc1` the fluorescence interference ratio was 0.699 (active).
`CCOC(=O)C1=C(C)N=c2s/c(=C/c3ccc(C(=O)OC)cc3)c(=O)n2C1c1ccc(OC(C)=O)cc1` (stereo not drawn) gave a fluorescence interference ratio of 1.07.
Compound `CCOC(=O)c1ccc(NC(=O)c2cc(OCC)cc(OCC)c2)cc1` has a fluorescence interference ratio of 1.01.
For `O=[N+]([O-])c1ccc(-c2ccc(I)cc2)cc1`, the fluorescence interference ratio was 0.706 (active).
`Cc1cc(C)c(C(O)=Cc2nc3ccccc3[nH]c2=O)c(C)c1` showed a fluorescence interference ratio of 1.05.
`COC(=O)C1=C(O)/C(=C\c2ccccc2C(F)(F)F)N=C1C` gave a fluorescence interference ratio of 0.891.
In the case of `Cc1cccc(CN2CCN(S(C)(=O)=O)CC2)c1`, the fluorescence interference ratio is reported as 0.788 (active).
For `O=C(c1ccc(S(=O)(=O)N2CCOCC2)cc1)N1CCN(c2ccccc2)CC1`, the fluorescence interference ratio was 0.907.
Work on `COC(=O)C1=C(C)NC2=C(C(=O)c3ccccc32)C1c1cc2c(cc1Br)OCO2` (stereo not drawn) yielded a fluorescence interference ratio of 1.02.
`COc1ccc(/C=C2\C(=O)NC(=S)N(c3ccc(Br)cc3)C2=O)cc1` showed a fluorescence interference ratio of 1.05.
In the case of `CC1(C(=O)Nc2ccccc2Cl)CC2c3ccccc3C1c1ccccc12` (stereo not drawn), the fluorescence interference ratio is reported as 0.972.
`COc1ccc2occ(C(=O)c3ccc(N=C(C)N(C)C)cc3)c2c1` showed a fluorescence interference ratio of 1.07.
In the case of `CC12OC3(CCCCC3)C(C)(OC13CCCCC3)O2`, the fluorescence interference ratio is reported as 0.781 (active).
`O=C1C2C3C=CC(C3=C(c3ccccc3)c3ccccc3)C2C(=O)N1c1cccc(C(F)(F)F)c1` (stereo not drawn) gave a fluorescence interference ratio of 1.02.
Work on `CCOC(=O)c1ccc(NC2C=CS(=O)(=O)C2)cc1` (stereo not drawn) yielded a fluorescence interference ratio of 0.986.
For `Cc1ccc(C(=O)Nc2cccc(-c3nc4ccccc4o3)c2C)cc1`, the fluorescence interference ratio was 0.985.
For `Nc1ccc(Sc2ccccc2[N+](=O)[O-])cc1`, the fluorescence interference ratio was 0.899.
Work on `CCC1=NN(C(=O)c2cccc(Br)c2)C(O)(c2ccc(C)cc2)C1` (stereo not drawn) yielded a fluorescence interference ratio of 0.942.
For `COc1ccc(S(=O)(=O)N(CCc2ccccc2)CC(=O)Nc2ccccc2F)cc1`, the fluorescence interference ratio was 1.
